# Laboratory results as given in publication PMC7862700, “An all-to-all approach to the identification of sequence-specific readers for epigenetic DNA modifications on cytosine”.
# Tests used:
# Experiment in all cases: DAPPL (digital affinity profiling via proximity ligation, sequencing); 10 mM Tris-HCl pH 7.5, 50 mM NaCl, 1 mM DTT, 4% glycerol, room temperature, 30 min; GST-TFs on glutathione beads, 16-mer random dsDNA library, 0.1% formaldehyde crosslink after washing; high values mean tight binding
# FLI1 = target: T1, FLI1 (Homo sapiens, UniProt Q01543 1-452); settings: protein: recombinant; tags: N-terminal GST; dsDNA, one strand shown
# T1 sequence: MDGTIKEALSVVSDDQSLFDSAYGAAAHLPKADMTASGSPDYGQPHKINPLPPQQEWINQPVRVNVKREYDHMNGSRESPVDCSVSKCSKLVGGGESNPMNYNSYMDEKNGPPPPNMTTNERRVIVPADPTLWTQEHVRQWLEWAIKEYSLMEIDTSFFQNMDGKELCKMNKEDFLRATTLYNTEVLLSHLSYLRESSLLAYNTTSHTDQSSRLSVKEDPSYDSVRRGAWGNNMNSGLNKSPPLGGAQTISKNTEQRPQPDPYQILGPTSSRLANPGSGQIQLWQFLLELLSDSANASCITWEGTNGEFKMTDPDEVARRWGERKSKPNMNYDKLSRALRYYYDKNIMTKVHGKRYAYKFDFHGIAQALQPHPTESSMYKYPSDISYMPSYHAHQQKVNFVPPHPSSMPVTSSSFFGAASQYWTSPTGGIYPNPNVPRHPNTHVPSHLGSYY
# How it was run: (§1)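 Beads coated with glutathione captured GST-fused human transcription factors that had been expressed in yeast, and the factors were then given DNA barcodes and pooled with a tag-only sample. The pools were incubated with 200 nmole of a random double-stranded 16-mer DNA library in Tris/NaCl/DTT/glycerol buffer for 30 min at room temperature, washed, crosslinked with 0.1% formaldehyde and proximity-ligated with BsaI/T4 ligase at 37 °C for 1 h. PCR amplification and Illumina NextSeq500 sequencing came last. Binding signal is each hexamer's read frequency for a factor divided by its frequency for the tag-only sample.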
# ELK1 = target: T2, ELK1 (Homo sapiens, UniProt P19419 1-428); settings: protein: recombinant; tags: N-terminal GST; dsDNA, one strand shown
# T2 sequence: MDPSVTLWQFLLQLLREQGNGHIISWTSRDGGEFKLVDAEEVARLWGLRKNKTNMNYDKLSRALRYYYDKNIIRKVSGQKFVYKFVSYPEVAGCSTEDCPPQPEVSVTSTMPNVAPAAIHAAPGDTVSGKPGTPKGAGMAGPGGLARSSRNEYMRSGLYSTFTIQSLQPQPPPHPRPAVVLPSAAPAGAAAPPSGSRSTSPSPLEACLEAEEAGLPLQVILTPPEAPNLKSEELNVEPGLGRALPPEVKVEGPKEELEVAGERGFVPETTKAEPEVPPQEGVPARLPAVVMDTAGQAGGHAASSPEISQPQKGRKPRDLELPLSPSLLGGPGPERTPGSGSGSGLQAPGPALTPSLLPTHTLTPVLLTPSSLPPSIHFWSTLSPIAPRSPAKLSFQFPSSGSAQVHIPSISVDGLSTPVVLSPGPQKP
# How it was run: as §1
# GABPA = target: T3, GABPA (Homo sapiens, UniProt Q06546 1-454); settings: protein: recombinant; tags: N-terminal GST; dsDNA, one strand shown
# T3 sequence: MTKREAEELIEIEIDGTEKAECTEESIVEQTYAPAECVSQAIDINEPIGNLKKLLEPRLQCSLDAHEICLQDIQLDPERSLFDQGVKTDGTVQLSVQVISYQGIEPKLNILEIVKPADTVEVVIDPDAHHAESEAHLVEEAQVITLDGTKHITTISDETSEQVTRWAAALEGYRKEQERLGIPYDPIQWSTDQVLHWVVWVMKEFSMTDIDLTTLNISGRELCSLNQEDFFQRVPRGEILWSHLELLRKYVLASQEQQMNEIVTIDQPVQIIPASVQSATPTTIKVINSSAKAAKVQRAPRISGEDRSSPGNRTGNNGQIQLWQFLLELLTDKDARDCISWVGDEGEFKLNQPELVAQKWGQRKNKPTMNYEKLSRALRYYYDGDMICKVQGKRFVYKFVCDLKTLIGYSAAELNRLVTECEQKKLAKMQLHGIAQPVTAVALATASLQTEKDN
# How it was run: as §1
# ERG = target: T4, ERG (Homo sapiens, UniProt P11308 1-479); settings: protein: recombinant; tags: N-terminal GST; dsDNA, one strand shown
# T4 sequence: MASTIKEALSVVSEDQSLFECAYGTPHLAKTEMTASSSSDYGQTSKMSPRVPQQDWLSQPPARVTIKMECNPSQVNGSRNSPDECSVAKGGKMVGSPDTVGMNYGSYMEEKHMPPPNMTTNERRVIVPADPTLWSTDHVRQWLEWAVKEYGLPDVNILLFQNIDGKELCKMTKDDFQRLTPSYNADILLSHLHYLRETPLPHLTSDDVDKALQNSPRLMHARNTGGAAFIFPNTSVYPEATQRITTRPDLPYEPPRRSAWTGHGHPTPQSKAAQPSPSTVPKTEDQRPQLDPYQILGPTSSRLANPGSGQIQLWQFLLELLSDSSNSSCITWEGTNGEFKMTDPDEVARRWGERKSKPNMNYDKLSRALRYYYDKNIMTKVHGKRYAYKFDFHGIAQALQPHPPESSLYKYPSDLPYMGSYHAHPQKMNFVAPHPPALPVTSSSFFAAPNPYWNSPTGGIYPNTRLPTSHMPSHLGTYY
# How it was run: as §1
# ELF1 = ELF1 (Homo sapiens, UniProt P32519 1-619); settings: protein: recombinant; tags: N-terminal GST; dsDNA, one strand shown
# Chain of ELF1 (P32519 whole entry): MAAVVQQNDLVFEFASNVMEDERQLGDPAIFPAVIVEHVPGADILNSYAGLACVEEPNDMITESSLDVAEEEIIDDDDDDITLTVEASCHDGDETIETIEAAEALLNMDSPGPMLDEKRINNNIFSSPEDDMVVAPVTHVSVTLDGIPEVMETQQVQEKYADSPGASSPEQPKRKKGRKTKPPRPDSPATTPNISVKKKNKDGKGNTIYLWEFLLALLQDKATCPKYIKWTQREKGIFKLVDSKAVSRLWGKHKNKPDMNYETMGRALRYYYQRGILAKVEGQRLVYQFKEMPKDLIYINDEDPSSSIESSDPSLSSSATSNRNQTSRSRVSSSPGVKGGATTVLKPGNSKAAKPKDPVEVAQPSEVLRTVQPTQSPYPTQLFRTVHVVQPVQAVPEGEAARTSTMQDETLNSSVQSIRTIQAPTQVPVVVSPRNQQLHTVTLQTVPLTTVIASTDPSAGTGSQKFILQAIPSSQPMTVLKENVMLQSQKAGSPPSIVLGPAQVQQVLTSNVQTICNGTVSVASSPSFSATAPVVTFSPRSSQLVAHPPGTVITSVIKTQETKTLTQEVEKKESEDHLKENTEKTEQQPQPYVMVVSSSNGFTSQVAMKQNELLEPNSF
# How it was run: as §1
# EHF = target: T5, EHF (Homo sapiens, UniProt Q9NZC4 1-300); settings: protein: recombinant; tags: N-terminal GST; dsDNA, one strand shown
# T5 sequence: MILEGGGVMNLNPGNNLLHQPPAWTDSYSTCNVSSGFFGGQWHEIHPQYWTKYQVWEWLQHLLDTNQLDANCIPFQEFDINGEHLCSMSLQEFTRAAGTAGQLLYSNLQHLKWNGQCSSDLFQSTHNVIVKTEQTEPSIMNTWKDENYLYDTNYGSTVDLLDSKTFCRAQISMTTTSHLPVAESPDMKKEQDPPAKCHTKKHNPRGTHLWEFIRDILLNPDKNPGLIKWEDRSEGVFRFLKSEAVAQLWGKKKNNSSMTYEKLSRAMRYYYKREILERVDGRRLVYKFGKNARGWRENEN
# How it was run: as §1
# SPI1 = SPI1 (Homo sapiens, UniProt P17947 1-270); settings: protein: recombinant; tags: N-terminal GST; dsDNA, one strand shown
# How it was run: as §1
# SPIB = SPIB (Homo sapiens, UniProt Q01892 1-262); settings: protein: recombinant; tags: N-terminal GST; dsDNA, one strand shown
# Chain of SPIB (Q01892 whole entry): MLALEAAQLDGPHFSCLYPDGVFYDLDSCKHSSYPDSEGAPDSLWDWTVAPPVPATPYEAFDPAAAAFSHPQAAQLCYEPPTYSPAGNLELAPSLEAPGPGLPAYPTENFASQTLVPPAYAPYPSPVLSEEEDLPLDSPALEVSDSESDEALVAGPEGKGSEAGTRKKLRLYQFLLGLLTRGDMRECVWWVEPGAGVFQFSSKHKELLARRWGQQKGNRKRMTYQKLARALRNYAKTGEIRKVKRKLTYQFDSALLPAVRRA
# How it was run: as §1
# ELK3 = target: T6, ELK3 (Homo sapiens, UniProt P41970 1-407); settings: protein: recombinant; tags: N-terminal GST; dsDNA, one strand shown
# T6 sequence: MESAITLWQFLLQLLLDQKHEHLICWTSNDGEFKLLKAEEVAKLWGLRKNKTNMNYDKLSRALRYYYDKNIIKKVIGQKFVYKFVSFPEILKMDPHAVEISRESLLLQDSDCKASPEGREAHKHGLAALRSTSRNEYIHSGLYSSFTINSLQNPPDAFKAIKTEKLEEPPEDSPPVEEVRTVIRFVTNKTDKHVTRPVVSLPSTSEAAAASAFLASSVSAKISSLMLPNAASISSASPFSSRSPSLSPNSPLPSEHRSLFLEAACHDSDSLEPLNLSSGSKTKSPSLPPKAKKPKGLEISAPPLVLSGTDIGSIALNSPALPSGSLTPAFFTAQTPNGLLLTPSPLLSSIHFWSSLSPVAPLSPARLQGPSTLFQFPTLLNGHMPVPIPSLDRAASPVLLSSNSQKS
# How it was run: as §1
# FEV = target: T7, FEV (Homo sapiens, UniProt Q99581 1-238); settings: protein: recombinant; tags: N-terminal GST; dsDNA, one strand shown
# T7 sequence: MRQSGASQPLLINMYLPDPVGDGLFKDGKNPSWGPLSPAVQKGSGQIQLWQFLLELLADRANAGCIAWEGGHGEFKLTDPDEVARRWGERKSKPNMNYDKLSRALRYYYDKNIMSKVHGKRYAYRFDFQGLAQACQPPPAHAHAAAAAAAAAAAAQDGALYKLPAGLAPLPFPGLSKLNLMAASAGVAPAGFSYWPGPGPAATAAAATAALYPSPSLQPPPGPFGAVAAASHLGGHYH
# How it was run: as §1
# ETV5 = ETV5 (Homo sapiens, UniProt P41161 1-510); settings: protein: recombinant; tags: N-terminal GST; dsDNA, one strand shown
# Chain of ETV5 (P41161 whole entry): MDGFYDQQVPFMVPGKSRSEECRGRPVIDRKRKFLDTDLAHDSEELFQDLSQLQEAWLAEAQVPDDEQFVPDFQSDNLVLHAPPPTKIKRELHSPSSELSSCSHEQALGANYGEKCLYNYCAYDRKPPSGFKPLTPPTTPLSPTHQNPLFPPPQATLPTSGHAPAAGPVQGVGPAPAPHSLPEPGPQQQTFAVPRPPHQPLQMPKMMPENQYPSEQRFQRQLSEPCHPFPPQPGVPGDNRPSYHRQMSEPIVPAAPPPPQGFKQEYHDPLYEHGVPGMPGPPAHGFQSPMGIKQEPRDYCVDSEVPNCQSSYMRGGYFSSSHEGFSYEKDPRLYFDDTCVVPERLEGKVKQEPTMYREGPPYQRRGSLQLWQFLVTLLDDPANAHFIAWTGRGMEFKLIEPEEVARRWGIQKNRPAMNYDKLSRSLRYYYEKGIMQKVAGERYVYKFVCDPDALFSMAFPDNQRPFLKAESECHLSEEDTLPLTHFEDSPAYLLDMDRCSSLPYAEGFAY
# How it was run: as §1
# HSF1 = HSF1 (Homo sapiens, UniProt Q00613 1-529); settings: protein: recombinant; tags: N-terminal GST; chain copies: 3; dsDNA, one strand shown
# Chain of HSF1 (Q00613 whole entry): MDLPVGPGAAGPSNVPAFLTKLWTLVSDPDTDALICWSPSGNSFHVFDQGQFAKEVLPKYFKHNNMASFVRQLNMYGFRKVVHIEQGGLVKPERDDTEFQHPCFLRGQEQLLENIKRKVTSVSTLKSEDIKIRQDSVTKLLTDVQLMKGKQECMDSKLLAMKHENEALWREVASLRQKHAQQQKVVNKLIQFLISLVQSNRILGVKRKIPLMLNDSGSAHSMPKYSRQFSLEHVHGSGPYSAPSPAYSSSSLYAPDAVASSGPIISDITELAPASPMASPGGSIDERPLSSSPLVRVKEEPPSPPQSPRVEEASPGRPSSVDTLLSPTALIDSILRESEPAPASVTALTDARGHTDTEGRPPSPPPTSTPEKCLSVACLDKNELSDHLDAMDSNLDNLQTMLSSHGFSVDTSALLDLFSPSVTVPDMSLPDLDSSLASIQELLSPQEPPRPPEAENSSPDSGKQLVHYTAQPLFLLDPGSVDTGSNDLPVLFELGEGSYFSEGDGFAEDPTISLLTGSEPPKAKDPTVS
# How it was run: as §1
# SPIC = target: T8, SPIC (Homo sapiens, UniProt Q8N5J4 1-248); settings: protein: recombinant; tags: N-terminal GST; dsDNA, one strand shown
# T8 sequence: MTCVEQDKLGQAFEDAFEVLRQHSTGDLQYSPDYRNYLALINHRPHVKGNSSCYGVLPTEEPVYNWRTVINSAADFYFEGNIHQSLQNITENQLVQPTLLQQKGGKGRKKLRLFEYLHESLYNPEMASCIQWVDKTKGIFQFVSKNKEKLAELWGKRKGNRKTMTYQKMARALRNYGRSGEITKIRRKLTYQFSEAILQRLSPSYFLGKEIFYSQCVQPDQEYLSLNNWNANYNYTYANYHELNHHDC
# How it was run: as §1
# ELF4 = ELF4 (Homo sapiens, UniProt Q99607 1-663); settings: protein: recombinant; tags: N-terminal GST; dsDNA, one strand shown
# Chain of ELF4 (Q99607 whole entry): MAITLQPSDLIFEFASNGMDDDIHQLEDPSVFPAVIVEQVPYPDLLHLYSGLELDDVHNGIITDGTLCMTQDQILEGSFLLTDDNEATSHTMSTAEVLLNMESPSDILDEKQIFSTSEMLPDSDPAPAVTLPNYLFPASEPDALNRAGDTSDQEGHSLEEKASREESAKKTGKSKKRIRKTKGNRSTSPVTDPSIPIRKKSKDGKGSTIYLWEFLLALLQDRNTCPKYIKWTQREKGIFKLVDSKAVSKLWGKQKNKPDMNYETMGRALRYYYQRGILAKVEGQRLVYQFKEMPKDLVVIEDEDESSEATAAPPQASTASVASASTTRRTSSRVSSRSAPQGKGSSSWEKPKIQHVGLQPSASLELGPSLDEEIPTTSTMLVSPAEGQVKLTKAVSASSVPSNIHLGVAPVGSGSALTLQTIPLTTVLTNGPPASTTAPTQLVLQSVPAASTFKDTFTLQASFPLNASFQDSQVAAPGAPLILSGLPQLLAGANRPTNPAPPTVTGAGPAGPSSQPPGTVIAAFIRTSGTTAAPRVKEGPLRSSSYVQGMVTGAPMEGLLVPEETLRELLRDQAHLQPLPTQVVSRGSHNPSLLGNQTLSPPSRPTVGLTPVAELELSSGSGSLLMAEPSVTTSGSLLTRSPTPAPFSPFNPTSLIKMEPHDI
# How it was run: as §1
# ELK4 = target: T9, ELK4 (Homo sapiens, UniProt P28324-2 1-405); settings: protein: recombinant; tags: N-terminal GST; dsDNA, one strand shown
# T9 sequence: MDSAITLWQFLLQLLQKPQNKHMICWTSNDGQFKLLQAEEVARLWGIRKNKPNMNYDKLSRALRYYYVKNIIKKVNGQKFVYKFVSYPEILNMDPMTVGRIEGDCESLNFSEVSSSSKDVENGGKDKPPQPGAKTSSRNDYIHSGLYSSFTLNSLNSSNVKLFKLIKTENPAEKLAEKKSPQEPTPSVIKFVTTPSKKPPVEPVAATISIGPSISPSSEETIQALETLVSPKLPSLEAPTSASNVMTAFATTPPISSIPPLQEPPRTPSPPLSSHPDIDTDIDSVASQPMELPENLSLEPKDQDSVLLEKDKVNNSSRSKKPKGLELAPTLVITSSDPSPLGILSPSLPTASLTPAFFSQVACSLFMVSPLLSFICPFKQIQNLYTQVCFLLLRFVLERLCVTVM
# How it was run: as §1
# ETV2 = target: T10, ETV2 (Homo sapiens, UniProt O00321 1-342); settings: protein: recombinant; tags: N-terminal GST; dsDNA, one strand shown
# T10 sequence: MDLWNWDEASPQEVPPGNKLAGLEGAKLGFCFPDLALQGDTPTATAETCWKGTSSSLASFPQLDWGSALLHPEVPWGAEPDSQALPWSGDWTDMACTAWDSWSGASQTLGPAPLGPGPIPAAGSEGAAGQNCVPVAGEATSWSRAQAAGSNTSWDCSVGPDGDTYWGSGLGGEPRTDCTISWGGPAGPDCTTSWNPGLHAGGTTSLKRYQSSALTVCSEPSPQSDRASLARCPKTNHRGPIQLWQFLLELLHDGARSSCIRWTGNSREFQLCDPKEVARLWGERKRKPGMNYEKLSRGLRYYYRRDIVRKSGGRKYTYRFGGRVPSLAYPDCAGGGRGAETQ
# How it was run: as §1
# ELF3 = target: T11, ELF3 (Homo sapiens, UniProt P78545 1-371); settings: protein: recombinant; tags: N-terminal GST; dsDNA, one strand shown
# T11 sequence: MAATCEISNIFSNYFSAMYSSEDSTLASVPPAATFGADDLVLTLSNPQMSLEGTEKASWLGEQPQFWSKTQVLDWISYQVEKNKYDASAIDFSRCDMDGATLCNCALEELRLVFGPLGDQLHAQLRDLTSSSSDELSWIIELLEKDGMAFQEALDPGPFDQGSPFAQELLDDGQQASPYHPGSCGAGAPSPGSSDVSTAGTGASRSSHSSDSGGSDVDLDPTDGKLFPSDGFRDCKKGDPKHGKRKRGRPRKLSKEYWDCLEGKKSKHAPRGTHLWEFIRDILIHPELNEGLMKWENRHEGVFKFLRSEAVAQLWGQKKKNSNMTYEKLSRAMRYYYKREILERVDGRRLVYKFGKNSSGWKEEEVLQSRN
# How it was run: as §1
# CRX = CRX (Homo sapiens, UniProt O43186 1-299); settings: protein: recombinant; tags: N-terminal GST; dsDNA, one strand shown
# Chain of CRX (O43186 whole entry): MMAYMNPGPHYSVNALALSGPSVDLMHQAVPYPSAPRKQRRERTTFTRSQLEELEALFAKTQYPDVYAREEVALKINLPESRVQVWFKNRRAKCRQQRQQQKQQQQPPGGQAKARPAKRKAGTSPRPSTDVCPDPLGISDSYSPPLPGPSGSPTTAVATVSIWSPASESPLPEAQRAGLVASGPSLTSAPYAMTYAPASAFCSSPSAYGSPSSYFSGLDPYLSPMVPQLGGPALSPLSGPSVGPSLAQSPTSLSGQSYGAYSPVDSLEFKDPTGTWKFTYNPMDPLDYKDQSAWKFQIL
# How it was run: as §1
# ETV1 = ETV1 (Homo sapiens, UniProt P50549 1-477); settings: protein: recombinant; tags: N-terminal GST; dsDNA, one strand shown
# Chain of ETV1 (P50549 whole entry): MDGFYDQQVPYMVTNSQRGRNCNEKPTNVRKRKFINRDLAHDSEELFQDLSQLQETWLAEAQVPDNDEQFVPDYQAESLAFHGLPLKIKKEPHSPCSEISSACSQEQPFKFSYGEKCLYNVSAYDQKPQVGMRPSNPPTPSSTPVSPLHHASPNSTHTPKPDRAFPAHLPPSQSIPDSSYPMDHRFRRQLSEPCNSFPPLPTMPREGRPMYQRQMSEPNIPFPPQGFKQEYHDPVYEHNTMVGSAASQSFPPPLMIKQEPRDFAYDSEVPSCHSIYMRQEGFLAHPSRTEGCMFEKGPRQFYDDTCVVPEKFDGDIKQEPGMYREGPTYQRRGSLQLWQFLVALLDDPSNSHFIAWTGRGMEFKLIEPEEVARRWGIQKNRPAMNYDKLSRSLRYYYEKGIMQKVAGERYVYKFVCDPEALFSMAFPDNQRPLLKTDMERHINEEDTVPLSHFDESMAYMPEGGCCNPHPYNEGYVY
# How it was run: as §1
sequence,measurement,setting,value
GCTTAC,binding signal,FLI1,"1.19 fold enrichment (6-mer frequency, TF over GST control)"
same,binding signal,ELK1,"1.12 fold enrichment (6-mer frequency, TF over GST control)"
same,binding signal,GABPA,"1.05 fold enrichment (6-mer frequency, TF over GST control)"
same,binding signal,ERG,"1.19 fold enrichment (6-mer frequency, TF over GST control)"
same,binding signal,ELF1,"1.15 fold enrichment (6-mer frequency, TF over GST control)"
same,binding signal,EHF,"1.16 fold enrichment (6-mer frequency, TF over GST control)"
same,binding signal,SPI1,"1.12 fold enrichment (6-mer frequency, TF over GST control)"
same,binding signal,SPIB,"1.12 fold enrichment (6-mer frequency, TF over GST control)"
same,binding signal,ELK3,"1.23 fold enrichment (6-mer frequency, TF over GST control)"
same,binding signal,FEV,"1.15 fold enrichment (6-mer frequency, TF over GST control)"
same,binding signal,ETV5,"1.12 fold enrichment (6-mer frequency, TF over GST control)"
same,binding signal,HSF1,"1.44 fold enrichment (6-mer frequency, TF over GST control)"
same,binding signal,SPIC,"1.21 fold enrichment (6-mer frequency, TF over GST control)"
same,binding signal,ELF4,"1.1 fold enrichment (6-mer frequency, TF over GST control)"
same,binding signal,ELK4,"1.1 fold enrichment (6-mer frequency, TF over GST control)"
same,binding signal,ETV2,"1.22 fold enrichment (6-mer frequency, TF over GST control)"
same,binding signal,ELF3,"1.4 fold enrichment (6-mer frequency, TF over GST control)"
same,binding signal,CRX,"2.01 fold enrichment (6-mer frequency, TF over GST control)"
same,binding signal,ETV1,"1.22 fold enrichment (6-mer frequency, TF over GST control)"
